# High-throughput results: PubChem BioAssay, National Center for Advancing Translational Sciences (NCATS)
# Pf growth 48h: inhibits P. falciparum growth in the first generation, 48 h; P. falciparum luciferase growth in erythrocytes, 48 h; Potency, µM (highest dose often 28.7 µM), for the others: top-dose activity change, negative = inhibition, usual class: inhibitors; hit rate 5.9% among 310,000; AID 504832; further: potency means the concentration at half of the fitted maximal effect; on the % scale 0 is the no-effect control and ±100 the full control effect
#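 Luciferase-expressing parasites in RBCs, 2% Hct / 0.1% parasitemia final; RPMI 1640 + 0.5% Albumax; 37 C, 5% CO2, one generation; luminescence read-out, lower signal = inhibition.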
# Pf growth 96h: inhibits malaria parasite growth, 96 h; Potency, µM (doses to about 28.7 µM), without a hit: at the top dose activity change, negative = inhibition, most hits filed as inhibitors; hit rate 6.9% among 320,000; P. falciparum luciferase reporter growth, 96 h; further: potency means the concentration at half of the fitted maximal effect; on the % scale 0 is the no-effect control and ±100 the full control effect
#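 Plates of compound plus infected erythrocytes (2% hematocrit, 0.05% parasitemia final) incubate 96 hours, 37 C, 5% CO2. Detection reagent added; reduced luminescence from the parasites' luciferase reporter flags inhibition.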
# Shiga inhibitor: blocks Shiga toxin action in Vero cells. Vero cells, Shiga toxin protein synthesis inhibition reporter. inhibition, % at 38.7 µM. hit rate 9.2% among 290,000. AID 2315; in the data active means inhibition mostly above about 28%, no sharp cut-off; inactive means mostly below about 43%; further: 0% is about no effect
# NS1 function inh: inhibitors of influenza NS1 protein function; AID 2326; Potency, µM (highest dose often 46.1 µM), for inactives: at the top dose activity, positive = more growth; hit rate 0.4% among 270,000; calls by dose curve; further: potency means the concentration at half of the fitted maximal effect; actives are rising curves; nearly all actives have a fitted effect of over 50% in size
#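 A cell-based growth assay was used: compounds that relieve NS1-induced slow growth of budding yeast raise OD600. Assay medium was yeast nitrogen base with ammonium sulphate and -URA supplement, pH 6.0, with 2% galactose.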
# Cycloheximide cs: affects cycloheximide protein synthesis inhibition readout, counter-screen; hit rate 12% among 300,000; max response, %; cell reporter, cycloheximide protein synthesis inhibition counterscreen; AID 2314; in the data active means max response mostly above about 13%, no sharp cut-off; inactive means mostly below about 14%; further: read at 38.3 µM for the half of the compounds with a filed dose; 0% is about no effect
# The depositor's hits bear a star; ? = inconclusive; nt = not tested or not shown; [ ] = dose if it differs, or a comment. Only some compounds are listed: those with a hit (about 21% of all), similar ones and a draw of the others. Unless noted, the call rests on the fitted dose curve; in most records, active means well fitted inhibition curve with a large enough effect; inconclusive means small, poorly fitted or top-dose-only effect, or another doubt; inactive means no such curve, though single readings can be large or run the other way.
SMILES,Pf growth 48h,Pf growth 96h,Shiga inhibitor,NS1 function inh,Cycloheximide cs
Cc1ccc(N/C=C(\[N+](=O)[O-])S(=O)(=O)c2ccccc2)cc1,8.8%,14.2%,-2.2,nt,1.0
CSc1ncc(Cl)c(C(=O)Nc2ccccc2[N+](=O)[O-])n1,66.1%,9.28µM*,-5.9,6.1%,-1.8
CCOCCCNC(=O)c1cc2cc3cc(OC)ccc3nc2o1,?,-3.6%,15.6,-9.9%,8.3
Cc1cc(Nc2ccc(Cl)cc2)n2ncnc2n1,?,32.4%,-7.1,5.2%,0.7
Cc1ccccc1-n1c(Cc2cccs2)n[nH]c1=S,0.3%,13.5%,-8.3,-5.9%,-2.6
COCCCn1c(SCC(=O)Nc2ccc(C(C)=O)cc2)nc2ccccc2c1=O,?,-5.0%,79.8*,-10.8%,44.6*
COc1cccc(CN(C)C(=O)c2ccc(COc3ccc(Cl)cc3)cc2)c1OC,37.3%,5.5%,86.8*,-56.2%,67.0*
COc1cc(NC(=O)c2cc(C)nc3ccccc23)cc(OC)c1OC,-20.6%,-5.3%,-3.2,nt,-3.4
O=C(Cc1ccc([N+](=O)[O-])cc1)Nc1ccc2c(c1)CCC2,8.3%,23.2%,22.7,12.3%,10.6
COc1cc(-c2c(-c3ccc4c(c3)OCO4)noc2-c2ccsc2)ccc1F,?,?,17.6,-8.0%,14.6*
Oc1cnn(-c2ccccc2)c1,48.8%,nt,16.6,4.6%,15.5*
CN(CCc1ccccn1)C(=O)Nc1ccc(C(C)(C)C)cc1,3.3%,35.3%,25.8,-4.2%,20.0*
Fc1ccccc1OCCCn1ccnc1,-3.0%,299.7%,20.2,4.5%,1.6
COc1ccc(OCC(=O)N2CCc3ccccc3C2)cc1,0.2%,?,nt,-15.8%,8.2
CC(=O)c1ccc(NC(=O)C(C)Oc2ccc(N(C)S(=O)(=O)c3ccc(C)cc3)cc2)cc1 (configuration not stated),14.7µM*,13.1µM*,nt,nt,nt
CN(C)CC(O)CN1C(=O)NC(C)(C)C1=O (configuration not stated),12.1%,2.08µM*,-5.3,3.7%,-1.7
Nc1c(C(=O)c2ccc(Cl)cc2)sc2nc3c(cc12)CCC3,37.2%,?,25.9,4.1%,31.7*
COc1ccc(N2CCN(C(=O)c3cc4c(C)nc5ccccc5c4o3)CC2)cc1,2.1%,0.828µM*,-1.0,-18.9%,-2.7
CCOC(=O)c1ccc(NC(=O)CCNS(=O)(=O)c2cccs2)cc1,-1.9%,14.2%,-1.0,-15.5%,2.1
COc1ccccc1-c1n[nH]c(=S)n1N,-1.2%,-8.7%,27.8,nt,-2.9
O=C(O)CCCNS(=O)(=O)c1ccc(Br)s1,17.0%,114.2%,-23.4,-5.7%,-4.0
O=C(O)c1ccc(/C=N/NC(=O)c2cc(-c3ccc4c5c(cccc35)CC4)n[nH]2)cc1,0.0%,?,9.6,-13.7%,0.7
Cc1ccc(C(=O)OCc2c(C)noc2C)cc1NC(=O)c1ccco1,-76.5%,10.4µM*,16.0,-4.9%,-4.0
c1ccc(-c2ccccc2OCCOCCN2CCOCC2)cc1,?,?,-14.7,14.8%,-2.7
Cc1ccccc1-c1nnc(-c2ccccc2)o1,240.1%,?,94.5*,-84.9%,34.7*
SMILES,Pf growth 48h,Pf growth 96h,Shiga inhibitor,NS1 function inh,Cycloheximide cs
O=C(Nc1ccc(N2CCOCC2)cc1)c1cc(-c2ccncc2)nc2ccccc12,?,?,-18.9,3.3%,-0.6
CCCOc1ccc(C(=O)NNC(=S)NC(C)=O)cc1,?,0.329µM*,39.0,-116.5%,16.9
COc1ccc(NC(=O)c2cc(-c3cc(Cl)ccc3O)n[nH]2)c(OC)c1,?,?,-6.4,0.4%,-4.0
CCOc1cc(N2CCOCC2)c(OCC)cc1NC(=S)NCCCOC,9.5%,19.3%,43.2,2.8%,9.3
Cc1cccc(NC(=O)c2nc[nH]c2C(=O)NCCCCCNC(=O)OC(C)(C)C)c1,2.62µM*,?,nt,nt,nt
N#CC(c1ccccc1O)N1N=C(c2ccccc2)CC1c1ccccc1 (configuration not stated),20.9%,26.3%,96.6*,0.5%,62.8*
O=C(Cl)COCc1ccccc1,nt,nt,-4.6,nt,-6.3
COCCCNC(=O)c1c[nH]c2ccc(S(=O)(=O)N3CCc4ccccc43)cc2c1=O,11.7µM*,5.0%,-7.2,nt,-1.1
CC(C)CC(NC(=O)NC(CCC(=O)O)C(=O)O)C(=O)O (configuration not stated),nt,nt,-6.6,nt,-3.3
CN(Cc1cc([N+](=O)[O-])ccc1Cl)C(=O)C[n+]1ccccc1,-2.3%,-67.8%,-11.9,-3.1%,-2.9
Cc1cccc(C(=O)N/N=C/C(C)Cc2ccc3c(c2)OCO3)c1 (configuration not stated),-9.0%,-23.1%,-4.8,19.0%,-0.9
COc1ccc(N(CC(=O)NC2CCCCCC2)S(=O)(=O)c2ccc(C)cc2)cc1OC,?,-17.6%,-28.3,15.2%,0.7
CCN(CC)S(=O)(=O)c1ccc(N=Nc2c(C)[nH]n(C(N)=S)c2=O)cc1,-20.7%,2.3%,72.6*,-3.9%,40.5*
CC(=O)Nc1cccc(NC(=O)Nc2cccc3ccccc23)c1,10.7%,121.2%,-24.1,-7.8%,10.1
O=C(CCS(=O)(=O)c1ccccc1)NCc1ccccc1,39.6%,16.6%,29.3,6.9%,14.3
COc1ccc2nc(NC(=O)C(NS(=O)(=O)c3cccc4nsnc34)C(C)C)sc2c1 (configuration not stated),nt,?,-8.5,19.9%,-3.7
CCCCN1/C(=C/c2ccc3ccccc3[n+]2CC)Sc2ccccc21,2.94µM*,23.8%,-9.2,-61.6%,-1.9
CCOC(=O)C1=C(N)Oc2ccc3ccccc3c2C1c1ccc(O)cc1 (configuration not stated),-15.6%,?,16.2,13.3%,4.8
COc1ccc(CCNC(=O)C2CCN(C(=O)c3ccc(F)cc3)CC2)cc1OC,-12.2%,145.1%,18.5,1.4%,1.2
C/C(=N\NC(=O)Cc1csc(N2CCOCC2)n1)c1ccc(Cl)c(Cl)c1,-15.2%,-22.2%,14.8,nt,0.4
CCCn1c(SCC(=O)N2CCc3ccccc32)nnc1-c1ccco1,?,?,-12.3,-9.6%,1.3
Nc1nonc1-n1nnc(C(=O)N/N=C/c2ccccc2Cl)c1CN1CCOCC1,1.3%,31.6%,-6.4,-13.9%,0.7
CCOCC(=O)Nc1cc(C(F)(F)F)ccc1Oc1cccc(Br)c1,?,0.465µM*,-10.9,-42.1%,-1.6
Cc1ccc(NC(=O)CNC(=O)c2ccco2)nc1,16.4%,?,6.9,-6.2%,13.3
CCc1nnc(NC(=O)CSc2nnc(-c3ccccc3O)o2)s1,25.5%,27.4%,92.4*,-3.2%,34.0*
COc1ccc(/C=C2\CCCC3C2=NN(C(=O)COC(=O)CNC(=O)c2ccccc2)C3c2ccc(OC)cc2)cc1 (configuration not stated),nt,?,-2.6,-1.8%,-5.0
N#Cc1cc2ccccc2n2nnnc12,9.7%,42.6%,-4.1,-9.6%,-0.6
